This experiment is described as follows: In vitro enzyme assay to detect hydrolysis of chlorophenol red-beta-D-[…] directly proportional to the number of Toxoplasma stably expressing beta-galactosidase. The class given is functional, organism-based, Toxoplasma gondii. On the set-up: scale not given: in the data most compounds retested in dose-response had high values.

About 440 (0.52%) of roughly 85,000 compounds showed an effect of 50% or more. The entries come from a sample that favours strong results as a whole.

As to `O=C(N[C@H]1COC[C@@H]1N1CCCCC1)c1cnc[nH]1`, for the setting “50 µM”, the “Percent Effect” value was 53.1%.
The same measure, in the same setting: as for `CCC(C)Cn1nc(COC)oc1=O` (stereo not given), the figure is 3.972%; as for `CN1CCN(c2cccc(C#N)n2)CC1`, 4.938%; as for `CC(C)N1CCN(Cc2nnnn2C2CC2)CC1`, -4.596%.
Same read-out and setting: then `COc1cccc(N2CCNCC2C)c1` (stereo not given), with 93.04%; and `CC(C)(C)OC(=O)NC1CC2(CNC2)C1`, with -10.31%.
Regarding `COCCN1C(=O)CC[C@@H]2[C@@H]1CCN2Cc1c(C)noc1C.O=C(O)C(F)(F)F`, the “Percent Effect” value (10 µM) is given as 17.34%.
The same measure, in the same setting: as for `CCOC[C@@H]1CCC[C@@]12CN(Cc1cccnc1)CCO2`, the figure is -14.2%; as for `CO[C@@H]1CCN(Cc2ccccn2)[C@@H]2CN(Cc3ccco3)C[C@@H]21.O=C(O)C(F)(F)F.O=C(O)C(F)(F)F.O=C(O)C(F)(F)F`, 93.58%.
Consider `COc1ccc(Cl)c(N2CCNCC2)c1`, for which the “Percent Effect” value (50 µM) came out at 12.14%.
On to `CN1CCCN(C(=O)COc2ccccc2)CC1`, for which the “Percent Effect” value (50 µM) is reported as -9.111%.
For `CCC(O)CN1CCN(C(=O)Cc2cc(C)ccc2OC)CC1` (stereo not given), the “Percent Effect” value (10 µM) is 16.53%.
As for `O=C(O)C(F)(F)F.O=C(O)[C@]12CCCN(C3CCOC3)C[C@H]1CN(c1ncccn1)C2` (stereo not given in full), the “Percent Effect” value (10 µM) came to 3.821%.
Same read-out and setting: then `CO[C@H]1CCN(Cc2ccccn2)[C@@H]2CN(Cc3ccco3)C[C@H]12.O=C(O)C(F)(F)F.O=C(O)C(F)(F)F.O=C(O)C(F)(F)F`, with -1.554%.
Turning to `Cc1nc(CO[C@H]2CN(Cc3ccccn3)[C@@H]3CCCO[C@H]23)cs1.O=C(O)C(F)(F)F.O=C(O)C(F)(F)F`, the “Percent Effect” value (10 µM) is reported as 12.48%.
As to `CN1CCCN(C(=O)COc2ccc(Br)cc2)CC1`, the “Percent Effect” value (50 µM) is reported as 68.33%.
Take `Cc1ncc(C(=O)N2C[C@@H]3CCCN[C@@H]3C2)c(C)n1`: the “Percent Effect” value (50 µM) stood at 63.53%.
As for `O=C(C[C@@H]1COC[C@H]2CN(Cc3cccnc3)C[C@@H]12)N1CCCC1.O=C(O)C(F)(F)F.O=C(O)C(F)(F)F`, the “Percent Effect” value (10 µM) is -13.82%.
In the case of `COc1ccc(C)cc1CC(=O)N1CCN(C)CC1`, the “Percent Effect” value (50 µM) was 93.86%.
As to `Cc1cc(C(=O)N2C[C@@H]3CCCN[C@@H]3C2)cc(C)n1`, the “Percent Effect” value (50 µM) is given as -13.26%.
Take `NCCc1ccc(C(F)(F)F)cn1`: the “Percent Effect” value (50 µM) is -0.7951%.
For the molecule `CN(CC(N)=O)C1Cc2ccccc2C1`, for the setting “50 µM”, the “Percent Effect” value was -5.488%.
Same read-out and setting: as for `Cc1cc(C(=O)N2CC[C@H]3CC[C@@H](C2)N3)nc(C)n1`, the figure is 2.124%; as for `NC1CCCCNC1=O` (stereo not given), 97.52%; as for `CNC(CCO)Cc1ccccc1` (stereo not given), -16.85%.
For `CC1CN(C)CCN1Cc1nc(N)nc(N(C)C)n1` (stereo not given), the “Percent Effect” value (50 µM) is 17%.
On the same count and under the same terms, as for `NCCc1cc(C(F)(F)F)ccn1`, the figure is 99.23%.
For the molecule `Cl.O=C1N(Cc2ccc(Cl)cc2)CCC12CCCNC2` (stereo not given), where the note is “10 µM”, the “Percent Effect” value was found to be -3.809%.
For `CCCN1CCN(Cc2nccn2C)CC1`, the “Percent Effect” value (50 µM) was 5.907%.
On the same count and under the same terms, then `Cc1nc(C)c(CN2CC3(CCNCC3)OC2=O)s1`, with -5.089%.
On the same count and under the same terms, as for `c1nc(N2CCNCC2)c2sccc2n1`, the figure is 52.15%; as for `CN1CCN(c2ncnc3ccsc23)CC1`, -1.262%.
On to `Fc1cnc(N2CCC3(CC2)CN(Cc2cccs2)CCO3)nc1.O=C(O)C(F)(F)F.O=C(O)C(F)(F)F`, for which the “Percent Effect” value (10 µM) is 21.36%.
For `c1cc2sccc2c(N2CCNCC2)n1`, under “50 µM”, the “Percent Effect” value was 13.67%.
Turning to `c1nc(N2CCOCC2)nc2c1COCC21CCN(CC2CC2)C1` (stereo not given), the “Percent Effect” value (10 µM) is recorded as 63.85%.
With `CCCn1nnnc1CN1CCN(CC)CC1`, for the setting “50 µM”, the “Percent Effect” value is reported as -8.148%.
The same measure, in the same setting: then `CC(c1nc(C(C)(C)C)no1)N1CCN(C)CC1` (stereo not given), with 8.823%.
The same measure, in the same setting: as for `O=C1CC(c2cccnc2)=NCCN1`, the figure is 42.08%; as for `NCCc1ccc(Cl)s1`, 19.11%.
Turning to `Cn1cc(CCN)nn1`, the “Percent Effect” value (50 µM) was determined as 26.5%.
Still for that read-out and setting: as for `Cc1ncc(C(=O)N2C[C@@H]3CCCN[C@@H]3C2)cn1`, the figure is -7.245%.
On to `COc1ccc(CN2CC[C@@]3(O)CCCC[C@H]3C2)cn1`, for which the “Percent Effect” value (50 µM) was -5.926%.
Consider `Fc1cnc(N2CCCC3(CCN(Cc4cccs4)C3)C2)nc1.O=C(O)C(F)(F)F.O=C(O)C(F)(F)F` (stereo not given), for which the “Percent Effect” value (10 µM) was -7.824%.
Take `O=C1NC[C@H]2NCCC[C@@H]12`: the “Percent Effect” value (50 µM) is reported as -10.77%.
On the same count and under the same terms, then `NC1CCN(CC(F)F)CC1`, with 56.61%.
`O=C(C[C@H]1[C@H]2CN(Cc3ccncc3)C[C@@H]12)N1CCCC1.O=C(O)C(F)(F)F.O=C(O)C(F)(F)F`: under “10 µM”, the “Percent Effect” value is -5.891%.
On the same count and under the same terms, as for `COC[C@@H]1CCC[C@]12CN(Cc1cccc(C)n1)CCO2.O=C(O)C(F)(F)F.O=C(O)C(F)(F)F`, the figure is -5.738%.
`COCCN1CCN(c2ccc(OC)cc2)CC1`: for the setting “50 µM”, the “Percent Effect” value was -4.401%.
In the case of `O=C(C[C@@H]1COC[C@H]2CN(Cc3ccncc3)C[C@@H]12)N1CCCC1`, the “Percent Effect” value (10 µM) is recorded as 95.78%.
As for `Cc1ccc([C@@H](O)CN)cc1`, under “50 µM”, the “Percent Effect” value is recorded as -14.41%.
For `COCCNC(=O)[C@H]1C[C@@H]2CCN(Cc3ccncc3)C[C@H]2O1.O=C(O)C(F)(F)F.O=C(O)C(F)(F)F`, the “Percent Effect” value (10 µM) is 3.499%.
Take `OCC1CCC2(CCCC2)CN1` (stereo not given): the “Percent Effect” value (50 µM) is listed as 23.34%.
Turning to `CN(C)c1ncc2c(n1)C1(CCN(CC3CC3)C1)COC2.O=C(O)C(F)(F)F` (stereo not given), the “Percent Effect” value (10 µM) was -3.49%.
On the same count and under the same terms, as for `Cn1c(CCN2CCN(c3ccc(O)cc3)CC2)nc2ccccc21`, the figure is 79.1%.
`CC[C@@H]1N(Cc2ccncc2)CCC[C@]12CCC(=O)N2C.O=C(O)C(F)(F)F.O=C(O)C(F)(F)F`: the “Percent Effect” value (10 µM) was -4.695%.
With `CC(=O)N1N=C(c2cccnc2)CC1c1ccco1` (stereo not given), the “Percent Effect” value (50 µM) is 88.79%.
Same read-out and setting: as for `Cc1cc(CNC(C)Cn2cccn2)on1` (stereo not given), the figure is 9.614%.
For the molecule `NCC1CCN(CC(F)F)CC1`, the “Percent Effect” value (50 µM) is on record as 1.969%.
As for `CCc1nsc(N2CCNCC2)n1`, for the setting “50 µM”, the “Percent Effect” value is 12.31%.
As for `NCCC1CSc2ccccc2O1` (stereo not given), under “50 µM”, the “Percent Effect” value is on record as 65.01%.
On the same count and under the same terms, as for `NCCC1COc2ccccc2O1` (stereo not given), the figure is 1.961%; as for `N#Cc1ccccn1`, -5.392%.
Same read-out and setting: then `CCN1CCN(Cc2nnnn2C2CC2)CC1`, with 99.81%; and `N[C@H]1[C@@H]2CC[C@H]1CN(CCn1cc(Cl)cn1)C2`, with 17.19%.
On to `CC(=O)N1CCC2(CC1)c1ncc(-c3cccnc3)n1CCN2C`, for which, where the note is “10 µM”, the “Percent Effect” value is listed as -29.38%.
With `Cc1ccc(C(=O)N2C[C@@H]3OCCN(C)[C@@H]3C2)cn1.O=C(O)C(F)(F)F`, for the setting “10 µM”, the “Percent Effect” value is 3.64%.
Consider `CCc1cnc(N2CCNCC2)s1`, for which the “Percent Effect” value (50 µM) stood at 54.04%.
In the case of `COCCN1CCC2(COCc3cnc(N4CCOCC4)nc32)C1.O=C(O)C(F)(F)F` (stereo not given), where the note is “10 µM”, the “Percent Effect” value came to -0.4992%.
Still for that read-out and setting: as for `C[C@@H]1CN(Cc2ccsc2)C[C@]12CCN(Cc1cccnc1)C2=O.O=C(O)C(F)(F)F.O=C(O)C(F)(F)F`, the figure is -1.478%.
Consider `CC1CNCCN1c1cccc2cnccc12` (stereo not given), for which the “Percent Effect” value (50 µM) is 3.081%.
As to `COc1ccc(C)cc1CC(=O)N1CCN(CC(C)O)CC1` (stereo not given), the “Percent Effect” value (10 µM) is recorded as -5.451%.
On to `CO[C@H]1CCN(c2ncc(F)cn2)[C@@H]2CN(Cc3ccco3)C[C@H]12.O=C(O)C(F)(F)F.O=C(O)C(F)(F)F`, for which the “Percent Effect” value (10 µM) is 10.96%.
Regarding `NCCCN1CCN(c2ccccc2)CC1`, the “Percent Effect” value (50 µM) is 0.9017%.
On the same count and under the same terms, as for `COc1cccc(C(C)N2CCNCC2)c1` (stereo not given), the figure is -0.2947%.
The same measure, in the same setting: as for `NCCc1ccsc1`, the figure is 4.76%.
Turning to `Clc1cnccc1CN1CCC2(CCOC2)C1` (stereo not given), the “Percent Effect” value (50 µM) amounted to 3.263%.
`Cc1cc(C2CCCN2)on1` (stereo not given): the “Percent Effect” value (50 µM) is given as -7.97%.
Turning to `C[S+](C)[c-]1c(=O)[nH]c(=O)n(CCc2ccc(F)cc2)c1=O`, under “10 µM”, the “Percent Effect” value is recorded as 11.54%.
For `C1CC(NC2COC2)CCO1`, the “Percent Effect” value (50 µM) is listed as 12.23%.
As for `CNC1CCNC1=O` (stereo not given), the “Percent Effect” value (50 µM) is recorded as 22.45%.
Same read-out and setting: as for `COc1ccc(CCN)c(Cl)c1`, the figure is 6.537%.
Regarding `Cc1nc(C(=O)N[C@H]2COC[C@@H]2N2CCCCC2)cs1`, the “Percent Effect” value (10 µM) was 24.19%.
For the molecule `NC1CCN(CC(F)F)C1` (stereo not given), for the setting “50 µM”, the “Percent Effect” value amounted to -7.731%.
In the case of `NCCc1ccc(F)cn1`, the “Percent Effect” value (50 µM) is reported as 2.533%.
As for `CN[C@@H]1CCO[C@H]1c1cccnc1`, the “Percent Effect” value (50 µM) is -18.11%.
The same measure, in the same setting: as for `CC1CN(C)CCC1=O` (stereo not given), the figure is 95.15%.
Turning to `CN1CCCN(C(=O)COc2ccc(C#N)cc2)CC1`, where the note is “50 µM”, the “Percent Effect” value is recorded as 10.92%.
On to `CC(C)N1CCN(Cc2ccc(N)nc2)CC1`, for which the “Percent Effect” value (50 µM) was -5.951%.
Consider `COC[C@H]1CCC[C@]12CN(Cc1cccc(C)n1)CCO2`, for which, under “10 µM”, the “Percent Effect” value came to 72.48%.
With `O=C(N[C@H]1COC[C@@H]1N1CCCC1)c1c[nH]nc1C1CCCCC1`, the “Percent Effect” value (10 µM) is given as 7.68%.
`Cc1noc(C)c1CC(=O)N1CCN(C(C)(C)C)CC1`: for the setting “50 µM”, the “Percent Effect” value is 6.08%.
Still for that read-out and setting: as for `Cc1cnc(N2CCNCC2)s1`, the figure is 5.738%.
As for `CN1CCN2C(=O)N(C3CCCCC3)C[C@H]2C1`, the “Percent Effect” value (10 µM) is -2.107%.
The same measure, in the same setting: then `CC(C)CC(=O)NC1CC2(CCN(CCF)CC2)Oc2ccccc21.O=C(O)C(F)(F)F` (stereo not given), with -26.74%; and `O=C1C[C@H]2CC[C@@H](CN1)N2C1CSCCSC1`, with -1.323%.

(Values after ChEMBL document CHEMBL3988442, “University of Dundee, Small-Polar-MMV Screening Library” (2021).)
